Measurements published in PubChem BioAssay (NCATS).
Inconclusive results are not listed. Calls of active or inactive are those of the source. The call rests on the fitted dose curve; in most records, active means well fitted inhibition curve with a large enough effect; inconclusive means small, poorly fitted or top-dose-only effect; inactive means flat fitted curve, though single readings scatter. Where a SMILES comes first, the peptide text is derived from it. Bridges are numbered along the chain shown (N, C = ends). [ ]: non-standard residue; d: D form. The star is where a group is joined. X2 = CC[C@H](C)CCCCC(=O)*; Dab = NCC[C@H](N)C(=O)O

assay: P-glycoprotein substrates identified in KB-8-5-11 adenocarcinoma cell line, qHTS therapeutic library screen (AID 1346987); conditions: KB-8-5-11 (P-gp overexpressing) viability, CellTiter-Glo, 72 h; series mostly up to 44.5 µM; activity change, negative = cytotoxicity: at the top concentration; further: nearly all actives have a fitted effect of over 65% in size
Source text: The ATP-binding cassette transporters P-glycoprotein (P-gp) is known to limit brain penetration of many chemotherapy drugs. […] As such, we developed a high-throughput screen (HTS) to identify substrates of P-gp from a series of chemical libraries including the National Center for Advancing Translational Sciences Pharmaceutical Collection NPC, 2,816 compounds), testing a total of 10,804 compounds, most of which have known mechanisms of action. We used the CellTiter-Glo viability assay to test library compounds against the parental KB-3-1 human cervical adenocarcinoma cell line and the colchicine-selected sub-line KB-8-5-11 that over-expresses P-gp. KB-8-5-11 cells were also tested in the presence of a P-gp inhibitor (tariquidar) to assess reversability of transporter-mediated resistance. Of the tested compounds, a total of 90 P-gp substrates were identified including 55 newly identified P-gp substrates. Substrates were confirmed using an orthogonal killing assay against HEK-293 cells transfected with P-gp. As exemplars, we confirmed that […] (cyclin-dependent kinase inhibitor); AT9283, (Janus kinase 2/3 inhibitor); ispinesib (kinesin spindle protein inhibitor); gedatolisib (PKI-587, phosphoinositide 3-kinase/mammalian target of rampamycin inhibitor); GSK-690693 (AKT inhibitor); and KW-2478 (heat shock protein 90 inhibitor) were substrates , and direct ATPase stimulation was assessed. ABCG2 was also found to confer high levels of resistance to AT9283, GSK-690693 and gedatolisib, while ispinesib, AT7519 and KW-2478 were weaker substrates.
The HeLa derivative cell line, KB-3-1, and its colchicine-selected, P-gp-overexpressing subline, KB-8-5-11 were maintained in DMEM with 10% FCS and Pen/Strep with glutamine at 37 degree C in 5% CO2. For KB-8-5-11 cells, colchicine was added to the medium at a concentration of 100 ng/mL. HEK-293 cells transfected with empty vector (pcDNA) or vector containing human ABCB1 (MDR-19) or ABCG2 (R-5) have been described previously (Robey, Lin, Qiu, Chan & Bates, 2011) and were maintained in EMEM supplemented with 10% FCS, Pen/Strep and glutamine with 2 mg/ml G418 to select for the expression of the transporter. Cultures were confirmed to be free of mycoplasma infection using the MycoAlert Mycoplasma Detection Kit (Lonza, Walkersville, MD). For the screen, assay medium was identical to culture medium except for KB-8-5-11 where colchicine was excluded from the medium.
All cell lines were plated into 1536-well plates at 500 cells/well in 5 uL media. Compounds were then pinned in dose-response using a 1536-head pin tool (Kalypsis, San Diego, CA) and plates were incubated at 37 degree C in 5% CO2 for an additional 72 h. CellTiter-Glo reagent (Promega) was dispensed into the wells, incubated for 5 min and luminescence was read on a ViewLux instrument (Perkin-Elmer). Cytotoxic compounds were defined as those that yielded a curve class of -1.1, -1.2, -2.1, -2.2, -2.3, or -2.4, a maximum response of >50% and an AC50 of < 10 uM. Cherry-picked hits from screening analysis were tested with both the KB pair of cell lines, and the pcDNA (empty vector control) and MDR-19 (P-gp overexpressing) pair were tested, in the absence and presence of tariquidar.
On the % scale 0 is the no-effect control and ±100 the full control effect; potency means the concentration at half of the fitted maximal effect.

Structure (SMILES) | activity change, negative = cytotoxicity | Potency
Oc1cc(O)cc(O)c1 | 2.01% (inactive) | –
COc1ccc([C@@H]2CC(=O)c3c(O)cc(O[C@@H]4O[C@H](CO[C@@H]5O[C@@H](C)[C@H](O)[C@@H](O)[C@H]5O)[C@@H](O)[C@H](O)[C@H]4O)cc3O2)cc1O | 0.453% [at 17.3 µM] (inactive) | –
CCCCC(CC)COS(=O)(=O)O (stereo not given) | -6.85% (inactive) | –
Cc1ncc(C[n+]2csc(CCO)c2C)c(N)n1 | -9.03% [at 17.3 µM] (inactive) | –
O=C(O)[C@@H]1C[C@H](CP(=O)(O)O)CCN1 | 11.7% (inactive) | –
CCCC(CCC)C(=O)OC1C[C@H]2CC[C@@H](C1)[N+]2(C)C (stereo not given in full) | – | inactive
CC(C)(C)NCC(O)c1ccc(O)c(CO)n1 (stereo not given) | -17.1% (inactive) | –
COc1cc2c(cc1OC)[C@@H](Cc1cc(OC)c(OC)c(OC)c1)[N+](C)(CCCOC(=O)CC/C=C/CCC(=O)OCCC[N+]1(C)CCc3cc(OC)c(OC)cc3[C@H]1Cc1cc(OC)c(OC)c(OC)c1)CC2 (stereo not given in full) | – | inactive
CC(C)(COP(=O)(O)OP(=O)(O)OC[C@H]1O[C@@H](n2cnc3c(N)ncnc32)[C@H](O)[C@@H]1OP(=O)(O)O)C(O)C(=O)NCCC(=O)NCCS (stereo not given in full) | 0.68% (inactive) | –
NCC(O)CC(=O)O (stereo not given) | -8.17% (inactive) | –
C=CCCCCCCCCC(=O)OC | -0.684% (inactive) | –
O=P(O)(O)OC[C@H]1O[C@](O)(COP(=O)(O)O)[C@@H](O)[C@@H]1O | -5.56% (inactive) | –
C[C@@](Cc1ccc(O)c(O)c1)(NN)C(=O)O | -3.59% (inactive) | –
CC(C)CN(C[C@@H](OP(=O)(O)O)[C@H](Cc1ccccc1)NC(=O)O[C@H]1CCOC1)S(=O)(=O)c1ccc(N)cc1 | -9.68% (inactive) | –
Cc1cccc(C)c1Nc1ncccc1C(=O)O | 12.2% (inactive) | –
CC/C=C\C/C=C\C/C=C\C/C=C\C/C=C\CCCC(=O)O | 10.1% (inactive) | –
CCCCC[C@H](O)/C=C/[C@@H]1[C@H]2C/C(=C/CCCC(=O)O)O[C@H]2C[C@H]1O | -6.85% (inactive) | –
CCOC(=S)SSC(=S)OCC | 17.3% (inactive) | –
CC(C)[C@@H](N)C(=O)O | 0.394% (inactive) | –
O=C(O)[C@H]1CN(C/C=C/P(=O)(O)O)CCN1 | 18.4% (inactive) | –

Structure (SMILES) | activity change, negative = cytotoxicity | Potency
CCN(CC)C(=O)c1cccnc1 | -4.64% (inactive) | –
O=C(O)c1cc(N=Nc2ccc(O)c(C(=O)O)c2)ccc1O | 1.33% (inactive) | –
CC[C@H](C)CCCCC(=O)N[C@@H](CCN)C(=O)N[C@H](C(=O)N[C@@H](CCN)C(=O)N[C@H]1CCNC(=O)[C@@H]([C@H](C)O)NC(=O)[C@H](CCN)NC(=O)[C@H](CCN)NC(=O)[C@H](CC(C)C)NC(=O)[C@@H](CC(C)C)NC(=O)[C@H](CCN)NC1=O)[C@@H](C)O (X2-[Dab]T[Dab][Dab][Dab][dL]L[Dab][Dab][dT]; lactam 4-C) | -6.3% [at 17.3 µM] (inactive) | –
Cc1cc(O)c2c(c1)O[C@@]1(C)CC[C@H]3C(C)(C)CCCC34CO[C@@H]2[C@H]41 (stereo not given in full) | -21.7% (inactive) | –
CC(O)[C@H]1CC[C@H]2[C@@H]3CC[C@@H]4C[C@@H](O)CC[C@]4(C)[C@H]3CC[C@]12C (stereo not given in full) | – | 6.51 µM (active)
N=C(N)c1ccc(/C=C/c2ccc(C(=N)N)cc2O)cc1 | – | 18.4 µM (active)
O=C(O)c1ccc(NC2OC[C@@H](O)[C@H](O)[C@H]2O)cc1 (stereo not given in full) | -2.08% (inactive) | –
c1ccc(-n2cnnn2)cc1 | -14.4% (inactive) | –
C=Cc1ccc(S(=O)(=O)O)cc1 | -3.59% (inactive) | –
C[C@H](NCCc1ccc(O)cc1)[C@H](O)c1ccc(O)cc1 | -7.86% (inactive) | –
O=C(/C=C/c1cccc(F)c1)NC1CC1 | 7.34% (inactive) | –
COC(=O)[C@@H](N)CS | -28.8% (inactive) | –
COc1ccc(C(=O)c2ccc(C)cc2)c(O)c1 | -1.61% (inactive) | –
CCCCC/C=C\C/C=C\C/C=C\CCCCC(=O)O | 11.2% (inactive) | –
CC1(C)[C@H]2CC[C@]1(C)[C@H](O)C2 | 3.26% (inactive) | –
Cc1ncc(C[n+]2csc(CCOP(=O)(O)O)c2C)c(N)n1 | -2.41% (inactive) | –
NC(=S)NS(=O)(=O)c1ccc(N)cc1 | 11.2% (inactive) | –
CN(C)C=Nc1c(I)cc(I)c(CCC(=O)O)c1I | 13.4% (inactive) | –
O=P(O)(O)O | 16.9% (inactive) | –
OC1OC[C@@H](O)[C@H](O)[C@@H]1O (stereo not given in full) | 13.5% (inactive) | –
